Rows were chosen to be rich in hits. Some 18% of all compounds tested hit in one or more screens of this group.
Six1-Eya2 blk: blocks human Six1 binding to Eya2; Q15475+O00167; AlphaScreen GST-Six1/His-Eya2 binding, biochemical; hits give low values; activity change, % (no concentration beside the values); 360,000 compounds, 0.56% hits; AID 651725; in the data active = activity change below about -65%; inconclusive = mostly about -30% to -63%
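Compounds are tested against tagged Six1 and Eya2 proteins bridged by glutathione donor and nickel acceptor beads; after a one-hour incubation at 37 °C without light, AlphaScreen emission is recorded.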
TDP1 block: TDP1 (human) enzyme inhibition; Q9NUW8; 350,000 compounds, 0.28% hits; Potency, µM (top dose mostly 130 µM), without a hit: top-dose activity change, negative = inhibition, actives largely listed as inhibitors; recombinant TDP1, AlphaScreen DNA substrate cleavage; note: potency is the fitted concentration of half-maximal effect; nearly all actives have a fitted effect of over 40% in size
Target sequence (Q9NUW8 whole entry, looked up): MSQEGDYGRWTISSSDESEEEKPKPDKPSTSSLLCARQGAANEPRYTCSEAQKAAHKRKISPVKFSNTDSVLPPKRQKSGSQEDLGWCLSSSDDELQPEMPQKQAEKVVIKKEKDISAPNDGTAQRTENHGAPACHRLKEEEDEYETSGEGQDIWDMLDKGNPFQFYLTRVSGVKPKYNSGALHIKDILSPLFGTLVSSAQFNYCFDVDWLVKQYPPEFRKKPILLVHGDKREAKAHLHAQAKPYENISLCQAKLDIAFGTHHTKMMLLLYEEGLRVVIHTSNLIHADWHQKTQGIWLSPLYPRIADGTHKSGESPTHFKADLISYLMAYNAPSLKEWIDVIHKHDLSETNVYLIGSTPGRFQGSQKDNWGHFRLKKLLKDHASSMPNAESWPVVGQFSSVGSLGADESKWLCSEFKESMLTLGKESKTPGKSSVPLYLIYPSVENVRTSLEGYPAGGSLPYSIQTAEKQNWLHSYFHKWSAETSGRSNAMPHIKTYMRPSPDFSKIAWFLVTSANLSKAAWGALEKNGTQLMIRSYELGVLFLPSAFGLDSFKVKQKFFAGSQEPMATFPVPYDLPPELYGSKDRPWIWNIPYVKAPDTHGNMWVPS
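Recombinant human Tdp1 (E. coli-expressed, 1 nM final) preincubated with compounds 15 min at room temperature, then 5'-biotin/3'-phosphotyrosine-FITC DNA substrate (15 nM final) added for 5 min. AlphaScreen beads (10 ug/ml final) added 10 min; cleavage lowers signal.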
TDP1 cell CPT: growth inhibition of DT40 Tdp1-/-;hTDP1 cells with camptothecin (screen for TDP1 inhibitors) | chicken DT40 Tdp1-/-;hTDP1 cells + 20 nM CPT, ATP luminescence, 48 h | Potency, µM (top dose mostly 46.2 µM), inactives show top-dose activity change, negative = growth inhibition, hits mostly inhibitors | 420,000 compounds, 12% hits; note: potency is the fitted concentration of half-maximal effect; nearly all actives have a fitted effect of over 55% in size
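Cell growth measured by CellTiter-Glo luminescence after a minimum 48 h, 37 C compound exposure with 20 nM CPT in Tdp1-knockout DT40 cells stably expressing hTDP1, seeded 400/well; qHTS titration format.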
CtBP-E1A blk: blocks the CtBP interaction with E1A; AID 651724; activity change, % (concentration not given with the values); 340,000 compounds, 0.49% hits; AlphaScreen GST-E1A/His-CtBP binding, 1536-well; hits give low values; in the data active = activity change below about -65%; inconclusive = mostly about -30% to -63%
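Protein mix (5X: 125 nM each GST-E1A, His-CtBP) was incubated with pinned compound 2 h at 37 deg C in dark, in 50 mM Tris pH 8.0 buffer with 300 mM NaCl. Glutathione donor and nickel acceptor beads followed; AlphaScreen signal read after 1 h.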
DT40 TDP1 no CPT: qHTS for Inhibitors of human tyrosyl-DNA phosphodiesterase 1 (TDP1): qHTS in cells in absence of CPT; DT40 Tdp1-/- hTDP1 cells, no CPT, ATP luminescence, 48 h; Potency, µM (doses to about 46.2 µM), for the others: at the highest dose activity change, negative = growth inhibition, usual class: inhibitors; 420,000 compounds, 15% hits; AID 686978, 2013; note: potency is the fitted concentration of half-maximal effect; nearly all actives have a fitted effect of over 55% in size
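No-CPT arm: Tdp1-/-;hTDP1 DT40 cells (400/well) plus compounds, incubated ≥48 hr at 37 °C. Readout CellTiter-Glo luminescence.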
IL-1B inflam inh: blocks inflammasome-driven IL-1 beta release; activity change, % at 57.5 µM; THP-1 LPS/ATP IL-1B secretion, AlphaLISA, 16 h; hits give low values; 360,000 compounds, 4.7% hits; in the data active = activity change below about -50%; inconclusive = mostly about -30% to -49%
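THP-1 cells pretreated 1 hr with compounds (up to 57.5 uM final), then stimulated with LPS (250 ng/mL final) plus ATP (1.25 mM final); secreted IL-1B measured by AlphaLISA after 16 hr, decreased signal indicating inhibition.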
Starred values were filed as active, the others as inactive; u = inconclusive; x = no result shown; ! = a repeat was not active; [ ] = dose if it differs, or a comment. Unless noted, calls come from the whole dose curve; as a rule, active = well fitted curve in the direction sought with a large enough effect; inconclusive = small, poorly fitted or top-dose-only effect, or another doubt; inactive = no such curve, though single readings can be large; an effect the other way counts as inactive or inconclusive. % is set by controls: 0 for no effect and ±100 for the full control effect.

SMILES | Six1-Eya2 blk | TDP1 block | TDP1 cell CPT | CtBP-E1A blk | DT40 TDP1 no CPT | IL-1B inflam inh
CCN1CCN(CCCNC(=O)c2ccc(/C=C3/Sc4ccccc4N(Cc4ccccc4F)C3=O)cc2)CC1 | -1 | 3% | 16µM* | -6 | 15µM* | u
Cc1ccc(S(=O)(=O)N(C)c2ccc(OCc3cccc(C)c3)cc2)cc1 | 21 | 0% | u | 45 | 18µM* | 0
CCCC(c1nnnn1CC1CCCO1)N1CCN(c2nc3ccccc3s2)CC1 (stereo not given) | 3 | 1% | u | -7 | u | -6
CC(=O)Nc1ccc(CN2CCN(CCC(C)C)C(CCO)C2)cc1 (stereo not given) | 16 | x | -14% | 3 | -13% | -23
COc1ccc(NC(=O)c2c(Nc3ccccc3)sc(C(=O)c3ccc(F)cc3)c2N)cc1 | -26 | 13% | 2.3µM* | -13 | 2.1µM* | 0
CC(=O)c1ccc(N=C2C(=O)Nc3ccccc32)cc1 | 7 | x | u | 6 | 13µM* | -8
O=C(NCc1ccccc1)c1ccc(Cl)cc1[N+](=O)[O-] | -1 | 2% | 0% | 3 | -9% | -5
CN(C)/C=C1/C=C(c2ccccc2)OC1=O | 4 | 0% | u | 7 | u | -53*
COc1ccccc1N(CC(=O)Nc1ccccc1)S(=O)(=O)c1cccs1 | 0 | 0% | -23% | 0 | u | -5
CCc1nnc(NC(=O)CCC(=O)Nc2ccccc2)s1 | 4 | 7% | -4% | 3 | -1% | 0
C/C=C/c1cccc(-c2nc(C(=O)NC3CCC3)cc3c2[C@H](CCO)N(S(=O)C(C)(C)C)C3)c1 (stereo not given in full) | 4 | x | u | -23 | u | -19
CN(C1CCCCC1)S(=O)(=O)c1ccc(NC(=O)Cn2nc(-c3ccc(F)cc3)ccc2=O)cc1 | 4 | 7% | u | 5 | 21µM* | 6
Cc1cccc(-c2csc(NC(=O)c3cnccn3)c2C(=O)OC(C)C)c1 | 8 | 6% | u | 6 | -24% | 34
N#CC(C#N)=C1C=CC=CN1/C(=C\c1ccccc1Cl)C(=O)c1ccccc1 | u | 11% | 0.58µM* | 7 | 1.2µM* | -73*
CCCCn1c(SCC(=O)c2ccc3c(c2)OCCO3)nnc1-c1ccoc1C | 8 | 2% | u | -7 | u | -96*
COCCOc1cc(NC(=O)c2cccc(OC)c2)c(Cl)cc1Cl | 17 | -3% | -7% | -14 | u | 3
O=C(Nc1nnc(COc2ccc(Cl)cc2)s1)c1ccco1 | -5 | 79µM* | 29µM* | -4 | u | u
COc1cc(-c2noc(C)c2C#Cc2ccsc2)cc(OC)c1OC | 14 | x | 0.71µM*! | x | 0.92µM* | 72
Cc1cc(C)nc(-n2nc(C)c3c2NC(=O)CC3c2cc(F)ccc2F)n1 (stereo not given) | x | 3% | u | x | 23µM* | x
N#Cc1c(N)n(CCCN2CCOCC2)c2nc3ccccc3nc12 | u | 3% | -9% | u | -25% | u
Cc1cc(Br)cn2c(Cc3cccc(F)c3)c(-c3ccc(F)cc3)nc12 | 6 | x | u | 6 | u | 18
CCCCCC(=O)N/N=C(\C)c1ccccn1 | u | 6% | 5.8µM* | -13 | 5.8µM* | 47
O=S(=O)(c1ccc2ccccc2c1)N1CCC(c2nc(-c3ccncc3)no2)CC1 | 1 | 5% | 16µM* | -4 | 9.2µM* | -18
Nc1ccc(C23CC4CC(CC(CO)(C4)C2)C3)cc1 | -2 | 5% | -8% | -1 | -3% | -5
C=CCN(c1ccc(F)cc1)S(=O)(=O)c1cc(C(=O)NC2CC2)ccc1Cl | -4 | x | 21µM* | -7 | 21µM* | 8
SMILES | Six1-Eya2 blk | TDP1 block | TDP1 cell CPT | CtBP-E1A blk | DT40 TDP1 no CPT | IL-1B inflam inh
CCOCc1nc(N)nc(N)c1-c1cccc(Cl)c1 | 6 | x | 8.2µM* | 7 | 7.3µM* | 11
COc1ccc(/C=C/C(=O)C(C)(C)C)cc1OC | 7 | -3% | -5% | x | u | u
Cc1ccc(S(=O)(=O)NCc2ccco2)c(C)c1C | 0 | -2% | -26% | 3 | u | -11
Cc1noc(C)c1S(=O)(=O)N(CC(=O)NC(C)c1ccccc1)c1ccc(C(C)C)cc1 (stereo not given) | 0 | 4% | u | 3 | u | -53*
C[C@@H]1CN([C@H](C)CO)C(=O)Cc2cc(NS(=O)(=O)c3ccc(Cl)cc3)ccc2O[C@H]1CN(C)Cc1ccc(C(F)(F)F)cc1 | -2 | 3% | u | x | u | u
Cc1ccc(C)c(NC(=O)C(Sc2nc3ccccc3c(=O)n2CC(C)C)c2ccccc2)c1 (stereo not given) | 3 | 4% | 4.1µM* | 0 | 2.6µM* | -2
C/C(=C\c1cccs1)C(=O)c1c(C)cc(C)[nH]c1=O | 2 | x | 0% | 9 | 24% | -3
COC(=O)C(C(=O)OC)C1c2ccccc2C=C(C)N1C(=O)OC (stereo not given) | x | 8%[12.3 µM] | x | x | x | x
N#Cc1ccc(Nc2nc(-c3ccc(O)cc3O)cs2)cc1C(F)(F)F | u | 6% | 13µM* | -8 | 10µM* | -101*
CCCCN(CC)CCNC(=O)c1cc2c(=O)n(C)c3ccccc3c2n1C | -5 | -4% | 18µM* | -2 | 15µM* | -80*
COc1ccc(CNC(=O)c2cc(Nc3ccc(OC)cc3OC)nc3ccccc23)cc1 | x | 0% | u | x | u | x
O=C(Nc1ccccc1)Nc1ccc(Nc2ccccc2)cc1 | 0 | x | u | x | 7.3µM* | -20
Cc1cc(C)n(CC(=O)n2nc(C)cc2C)n1 | 11 | 0% | 1% | 6 | -29% | 28
COc1ccc2c(C)nc(N/C(N)=N/S(=O)(=O)c3ccc(C)cc3)nc2c1 | -27 | 6% | u | u | u | u
CC(C)(C)C(=O)Nc1ccc(C(=O)N/N=C/c2ccccc2OC(=O)c2ccccc2)cc1 | -15 | 2% | 6.5µM* | u | 7.3µM* | 96
O=C(Nc1nc(-c2ccccc2)cs1)C1COc2ccccc2O1 (stereo not given) | -2 | 5% | -5% | -11 | u | -5
